Sampled rows, rich in hits. Any-hit rate of the full collection: about 19%.
HT1080 IDH1KD tx = qHTS for induction of synthetic lethality in tumor cells producing 2HG: qHTS for the HT-1080-IDH1KD cell line; HT-1080 IDH1 knockdown viability, ATP luminescence, 48 h; Potency, µM (series often up to 46.1 µM), for inactives: at the top dose activity, negative = toxicity, usual class: cytotoxic; 360,000 tested, 2% active; AID 686971, 2013;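 further: potency means the concentration at half of the fitted maximal effect; 0% = DMSO wells and -100% = cell-free medium wells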
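CellTiter-Glo luminescence after 48 h compound exposure at 37 degrees C of IDH1-knockdown HT-1080 cells in 5% FBS RPMI. %Activity scaled between DMSO wells and cell-free media wells, with curves fitted and assigned curve classes.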
DT40 TDP1 no CPT = qHTS for Inhibitors of human tyrosyl-DNA phosphodiesterase 1 (TDP1): qHTS in cells in absence of CPT | DT40 Tdp1-/- hTDP1 cells, no CPT, ATP luminescence, 48 h | Potency, µM (top dose mostly 46.2 µM), for inactives: at the top dose activity change, negative = growth inhibition, hits mostly inhibitors | 420,000 tested, 15% active; further: potency means the concentration at half of the fitted maximal effect; nearly all actives have a fitted effect of over 55% in size
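Luminescent ATP content (CellTiter-Glo) served as the growth readout. Knockout chicken DT40 cells expressing human TDP1 were exposed to compounds without camptothecin for a minimum 48 hr at 37 °C.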
IL1B secr inh = qHTS for Inhibitors of Inflammasome Signaling: IL-1-beta AlphaLISA Primary Screen | activity change, % at 57.5 µM | 360,000 tested, 4.7% active | THP-1 LPS/ATP IL-1B secretion, AlphaLISA, 16 h; active compounds read low; in the data active means activity change below about -50%; inconclusive means mostly about -30% to -49%
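THP-1 cells pretreated 1 hr with compounds (up to 57.5 uM final), then stimulated with LPS (250 ng/mL final) plus ATP (1.25 mM final); secreted IL-1B measured by AlphaLISA after 16 hr, decreased signal indicating inhibition.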
DT40 TDP1 CPT = qHTS for Inhibitors of human tyrosyl-DNA phosphodiesterase 1 (TDP1): qHTS in cells in presence of CPT | chicken DT40 Tdp1-/-;hTDP1 cells + 20 nM CPT, ATP luminescence, 48 h | Potency, µM (top dose mostly 46.2 µM), for the others: at the top dose activity change, negative = growth inhibition, actives largely listed as inhibitors | 420,000 tested, 12% active | AID 686979, 2013; further: potency means the concentration at half of the fitted maximal effect; nearly all actives have a fitted effect of over 55% in size
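Chicken DT40 Tdp1-/- cells complemented with human TDP1, 400 cells/well, exposed to compounds plus 20 nM camptothecin for at least 48 h at 37 C; viability read as ATP content by CellTiter-Glo luminescence.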
HT1080NT lethal = qHTS for induction of synthetic lethality in tumor cells producing 2HG: qHTS for the HT-1080-NT fibrosarcoma cell line; 360,000 tested, 1.6% active; HT-1080-NT fibrosarcoma viability, CellTiter-Glo ATP luminescence, 48 h; AID 686970, 2013; Potency, µM (series often up to 46.1 µM), for the others: at the highest dose activity, negative = less viability, hits mostly cytotoxic;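 further: NT is the 2HG producing partner of a matched IDH1 knockdown line; potency means the concentration at half of the fitted maximal effect; 0% = DMSO-treated cells and -100% = media-only wells without cells; nearly all actives have a fitted effect of over 55% in size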
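Toxicity toward the 2HG-producing NT line was scored as %Activity, normalised to DMSO and no-cell wells, from CellTiter-Glo luminescence after 48 hours' treatment.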
ELG1 DNA repair = qHTS screen for small molecules that inhibit ELG1-dependent DNA repair in human embryonic kidney (HEK293T) cells expressing luciferase-tagged ELG1; HEK293T ELG1-luciferase reporter, luminescence, 16 h; DNA damage induced by 5-fluorouridine; Potency, µM (top dose mostly 46.1 µM), for inactives: at the highest dose activity change, negative = inhibition, usual class: inhibitors; 330,000 tested, 2.3% active; AID 504467, 2011; further: potency means the concentration at half of the fitted maximal effect; nearly all actives have a fitted effect of over 55% in size
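Reporter activity after DNA damage by 5-fluorouridine is monitored. Compound-treated cells incubate 16 hr at 37 °C, then ONE-Glo is added for 30 min before luminescence reading.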
Numbers without * were called inactive; ? = inconclusive; · = not tested or not shown; ! = not confirmed by another sample; [ ] = remark or other dose. Unless noted, the call rests on the fitted dose curve; in most records, active means well fitted curve in the direction sought with a large enough effect; inconclusive means small, poorly fitted or top-dose-only effect, or another doubt; inactive means no such curve, though single readings can be large; an effect the other way counts as inactive or inconclusive. Unless noted, on the % scale 0 is the no-effect control and ±100 the full control effect.

SMILES | HT1080 IDH1KD tx | DT40 TDP1 no CPT | IL1B secr inh | DT40 TDP1 CPT | HT1080NT lethal | ELG1 DNA repair
COC(=O)C1=C(c2ccc(F)cc2F)C[C@@H]2CC[C@H]1N2C(=O)N1CCCCC1 | 6% | 18µM* | 17 | 13µM* | 22% | 14%
CCNC(=S)NCCC1=c2ccccc2=N/C1=C\c1c(O)n(C)c(=O)n(C)c1=O | -1% | 21µM* | 0 | ? | -2% | ?
CN(C)c1ccc(P(=O)(OC2CCCCC2)C(Nc2ccccc2)c2cccnc2)cc1 (centres undefined) | -19% | 21µM* | -52* | ? | -21% | ?
CC1(C)Cc2c(c(N3CCOCC3)nc3snc(N)c23)CO1 | 20µM* | 2.5µM* | -108* | 2.8µM* | 11µM* | 8%
COc1ccc(NC(=O)c2cccn(Cc3ccc(Cl)cc3)c2=O)c(OC)c1 | · | -27% | · | ? | · | ·
C[C@]12CCC3C(CC[C@H]4C[C@H](O)CC[C@]34C)C1C[C@H](O)[C@@H]2O (some centres undefined) | 6% | -30% | 26 | ? | 0% | -22%
C/C(=N\NC(N)=O)c1c(O)n(C)c(=O)n(C)c1=O | 2% | ? | 16 | ? | 8% | 15%
CC1=CC(O)C(O)C2(C)C1CC1OC(=O)C(O)C3C(C)C(O)C4(O)OCC13C42 (centres undefined) | ? | -20% | 38 | -23% | -12% | ·
CCOC(=O)C1=C(N)OC2=C(C(=O)CCC2)[C@]12C(=O)N(CC(N)=O)c1ccccc12 | -4% | 2% | 1 | 8% | 0% | 3%
Cn1ccc2c(-c3ccc(F)nc3)cc3c(c21)C1CCC3C1 (centres undefined) | -13% | ? | 41 | ? | 2% | ·
CC(Cc1ccccc1Sc1ccccc1O)N(C)C (centres undefined) | ? | 12µM* | -6 | ? | ? | -4%
COc1ccc2c(c1)[C@@]13CCC=C[C@H]1[C@@H](C2)NCC3 | ? | ? | -30 | -29% | ? | 0%
CCCCCn1c(=O)c(C(=O)Nc2cccc(C)c2)c(O)c2ccccc21 | 0% | 4.6µM* | 0 | -10% | 10% | 14%
COC(=O)C[C@](O)(CCCC(C)(C)O)C(=O)O[C@@H]1C(OC)=CC23CCCN2CCc2cc4c(cc2[C@H]13)OCO4 (some centres undefined) | · | 0.0094µM* | · | 0.013µM* | · | ·
O=C(c1cccc(Cl)c1)C1CCCN(Cc2cccc3cnccc23)C1 (centres undefined) | ? | 21µM* | -16 | ? | 9.2µM* | ?
O=C(Nc1ccc(Oc2ccccc2)cc1)c1ccc(F)c(S(=O)(=O)N2CCN(c3cccc(Cl)c3)CC2)c1 | · | 3.7µM* | · | 1.8µM* | · | ·
O=C(/C=C/c1ccccc1)NCCc1cnc[nH]1 | -5% | ? | 8 | -11% | 4% | 17%
COCCNC(=O)Cn1cc(C(=O)c2ccccc2F)c2ccccc21 | -4% | -7% | -4 | -21% | -7% | 2%
COc1cc2c(c(OC)c1OC)-c1ccc(O)cc1C(NC(C)=O)CC2 (centres undefined) | ? | 0.18µM* | 67 | 0.21µM* | ? | ·
O=C(Nc1ccc(F)c([N+](=O)[O-])c1)c1cccn(Cc2ccccc2)c1=O | · | ? | · | -25% | · | ·
C=CCc1c(C)[nH]c(=S)c(C#N)c1C | 10% | ? | 0 | ? | 10% | -4%
CCC(C)n1c(O)c(C=NCC2CCCO2)c(=O)[nH]c1=S (centres undefined) | 0% | 4% | -4 | 6% | 2% | 1%
CCCCn1c(O)c(C(C)=Nc2ccc3c(c2)CCC3)c(=O)[nH]c1=O | 2% | ? | 53 | ? | ? | ?
CC(C)c1ccc(NC(=O)c2ccc3c(c2)CCN3S(=O)(=O)c2ccccc2)cc1 | · | 5.8µM* | · | 4.6µM* | · | ·
Cn1c(=O)oc2cc(S(=O)(=O)NC3CCCCCCC3)ccc21 | -16% | ? | -4 | -21% | -13% | -3%
SMILES | HT1080 IDH1KD tx | DT40 TDP1 no CPT | IL1B secr inh | DT40 TDP1 CPT | HT1080NT lethal | ELG1 DNA repair
Cc1cc(C(=O)Nc2sc3c(c2C#N)CCC3)no1 | ? | ? | 0 | ? | 10µM* | ?
N=C(N)c1c(O)n(C2CCCCC2)c(=O)n(C2CCCCC2)c1=O | 21µM* | ? | ? | ? | 16µM* | -8%
CCOC(=O)c1ccc(N2C(=O)c3n[nH]c(-c4cccs4)c3C2c2ccc(OC)cc2OC)cc1 (centres undefined) | · | 21µM* | · | 23µM* | · | ·
Cc1ccc(CN2CCC3CCC(C3)C2)c(O)c1 (centres undefined) | 22% | -15% | 6 | -11% | 12% | ·
O=C(c1ccccc1F)c1cn(CC(=O)N2CCCC2)c2ccccc12 | 0% | 16µM* | 6 | ? | -5% | 24%
CN(C)c1ccc(CN2CCc3nc(N4CCN(c5ccccn5)CC4)ncc3C2)cc1 | · | 21µM* | · | 21µM* | · | ·
CN1CCN(c2ncc3ncc(=O)n(C)c3n2)CC1 | · | 23% | · | -9% | · | ·
Cc1ccc(Cl)c(O)c1 | · | -4% | · | -13% | · | ·
O=NN1CCCC1c1cccnc1 (centres undefined) | · | 10% | · | -1% | · | ·
CCC(C)(C)n1nnnc1C(c1cccc(C#N)c1)N1CCN(c2cc(C)ccc2C)CC1 (centres undefined) | 11% | 23µM* | 24 | 16µM* | 0% | -4%
Cc1ccccc1N1C(=O)NC(=O)/C(=C\c2cc(Br)c(N3CCOCC3)o2)C1=O | -2% | 7.3µM* | -103* | 4.1µM* | 1% | 10%
CC(C)(O)[C@@H]1[C@H]2OC(=O)[C@@H]1[C@]1(O)C[C@H]3O[C@]34C(=O)O[C@H]2[C@]14C | · | 2% | · | 13% | · | ·
COc1ccc(C=C2C(=O)NC(=S)NC2=O)cc1 | 1% | ? | 0 | ? | -3% | ·
COc1ccc(C)cc1NC(=O)c1c(C)nn(Cc2ccccc2)c1Cl | -10% | ? | -98* | 5% | -21% | 15µM*
Cc1ccc(Cn2c(=O)n(CCCCC(=O)NCc3ccccc3Cl)c(=O)c3ccccc32)cc1 | · | 5.2µM* | · | 4.6µM* | · | ·
COc1ccc2[nH]c3c(c2c1)CCNC3C (centres undefined) | 14% | 2% | 20 | 23% | -1% | -5%

From PubChem
